Sa growth 42C = S. aureus growth inhibition. S. aureus RN4220 growth, OD600, 20 h, 42 °C; active compounds read low. relative growth, % (test concentration not listed). hit rate 0.53% among 170,000;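 active = relative growth at most 50% at the other temperature and 20+ points below 30 °C, or under 10% at both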
S aureus helic = blocks Staphylococcus aureus DNA helicase. AID 485395. purified S. aureus helicase, fluorescence unwinding assay. inhibition, % (concentration not given with the values). hit rate 0.05% among 120,000; in the data active = inhibition above about 25%, passing the limit was not always enough;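 also: 0% = mean of negative control wells and 100% = mean of positive control wells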
* marks the source's active call; other numbers are inactive results; · = no result shown. Shown is part of a subset that was picked to be rich in hits.

SMILES	Sa growth 42C	S aureus helic
C/C(=N\OC(=O)c1ccc(C(F)(F)F)cc1)c1ccc[nH]1	-0.3*	6
Cc1cc(C)n(-c2ncc(S(=O)(=O)C(C)(C)C)c(N)n2)n1	94	2
Cc1ccc(C)n1-c1ccc(C(=O)OCc2nc3ccsc3c(=O)[nH]2)cc1	48*	1
Nn1c2ccccc2c2ccccc21	104	23
Cc1nnc2n1N=C(c1ccc(-c3cc(Cl)ccc3Cl)o1)CS2	80	-31
C=CCNC(=O)CSc1nc2ccccc2[nH]1	92	4
CCN(CC)S(=O)(=O)c1cc(C(=O)Oc2ccc3c(c2)OCO3)ccc1C	44*	13
Cc1ccc(OCCCn2ccnc2)cc1	102	10
CCCc1nc2c3ccccc3nc(=S)n2[nH]1	1.7*	-18
CCc1nnc(NS(=O)(=O)c2ccc(N)cc2)s1	9.7*	3
Cc1ccc(-c2nnc(NC(=O)c3ccc(S(=O)(=O)N4CCCC4)cc3)o2)c(C)c1	1.6*	3
Oc1ccccc1C1=CC(c2ccc(Br)cc2)n2ncnc2N1 (centres undefined)	97	33
COc1ccccc1CNC(=S)N(C)C	109	·
CCN(CC)c1ccc2c(N3CCCCC3)cc(=O)oc2c1	2.1*	-10
COCC1=C(C(=O)OC(C)OC(=O)OC(C)C)N2C(=O)[C@@H](NC(=O)/C(=N/OC)c3csc(N)n3)[C@H]2SC1 (some centres undefined)	37	·
Cc1cc(O)c(Cc2cc(Cl)c3cccnc3c2O)c(=O)o1	4.0*	17
FC(F)(F)c1nnc2n1N=C(c1ccc(Cl)cc1Cl)CS2	84	10
O=c1[nH]c(CSc2nnnn2C2CCCC2)nc2ccccc12	63	-32
CCOC(=O)N1CCN(CCC(=O)c2ccc(Br)cc2)CC1	-1.7*	7
CN(C)C(=O)COC(=O)c1ccccc1Oc1ccccc1	112	-9
O=C(Nc1ccc([N+](=O)[O-])cc1Cl)c1cc(Cl)ccc1O	-0.6*	·
Oc1c(C(c2ccc(C(F)(F)F)cc2)N2CCCC2)ccc2cccnc12 (centres undefined)	1.1*	-13
CC(C)C(=O)Nc1ccc(N)cc1	91	7
CC(N=C1CCCc2ccccc2N1)C(=O)O (centres undefined)	92	-9
CN1C(=O)C2C(c3cccc(Br)c3)C(C#N)=C(N)OC2N(C)C1=O (centres undefined)	99	10
SMILES	Sa growth 42C	S aureus helic
N#CC(C#N)=CNc1nn(-c2ccccc2)cc1C#N	94	4
CC[n+]1c(/C=C/N(C)c2ccccc2)sc2ccc(OC)cc21	-0.6*	0
COc1ccc2c(COC(=O)c3ccc4c(=O)n5c(nc4c3)CCC5)cc(=O)oc2c1	84	26*
NC(=O)CS(=O)(=O)c1nc2ccccc2n1Cc1ccccc1	103	0
CCCCc1ccc(Nc2cc(C)nc(-n3nc(C)cc3C)n2)cc1	22	·
S=C(Nc1cccc(Cl)c1)Nc1cccc(Cl)c1	0.0*	·
CN(C)c1cc(NC(=O)Nc2ccccc2)c2ccccc2n1	0.0*	31
COc1ccc(C(c2ccc3cccnc3c2O)N2CCOCC2)cc1 (centres undefined)	8.8*	18
O=C(NCC(c1ccc2c(c1)OCO2)N1CCN(c2ccccc2)CC1)c1ccc(F)c(F)c1 (centres undefined)	127	·
O=C(NCc1ccccc1)c1ccccc1O	105	-10
CCOc1ccc(Cn2nnc3c(=O)[nH]c(C4CCN(C(=O)c5ccccc5)CC4)nc32)cc1	-0.3*	·
O=C(NCCc1ccc(Cl)cc1)c1ccc(CS(=O)Cc2cccc(Cl)c2)o1 (centres undefined)	7.4*	·
c1ccc(-c2ccc3ccccc3n2)nc1	63	-5
S=c1nc2ccccc2c2nc(COc3ccccc3Br)[nH]n12	0.6*	-13
CC(=O)Nc1cc(OC(C)=O)c2nonc2c1OC(C)=O	0.9*	3
c1ccc(-n2nnnc2OCCOc2nnnn2-c2ccccc2)cc1	97	16
O=C1CC(NNc2ccccc2)C(=O)N1 (centres undefined)	109	6
CS(=O)(=O)c1ccc(-c2csc(-c3cccs3)n2)cc1	96	15
Cc1ccc(-c2nnc(NC(=O)c3ccc4c(c3)OCCO4)o2)c(C)c1	64	·
Cc1cccc(NC(=S)NC2CCCC2)c1	121	-6
Cc1[nH]c2ccc(C(=O)NCC3CCCO3)cc2c1C (centres undefined)	103	29*
CCOC(=O)c1cn(C2CC2)c2c(F)c(F)c(F)cc2c1=O	117	-3
c1ccc2c(c1)N1CCN2CC1	94	-9
CCOc1cccc(OCC)c2c(C)nc(C)c1-2	105	7
CN[C@@H]1[C@@H](O[C@H]2O[C@H](CO)[C@@H](N)[C@H](O)[C@H]2O)O[C@H]2C[C@@H](N)[C@H](O[C@H]3[C@H](O)[C@@H](O)[C@H](N)C[C@@H]3N)O[C@@H]2[C@@H]1O	99	·
SMILES	Sa growth 42C	S aureus helic
COc1ccc(C(c2cc3c(cc2O)OCO3)N2CCOCC2)cc1 (centres undefined)	1.8*	7
CCOC(=O)Cn1c(C)cc(=O)c2cccc(OC)c21	85	-17
CCC(C)OC(=O)COc1ccc2c(=O)c(-c3ccc(OC)c(OC)c3)c(C(F)(F)F)oc2c1 (centres undefined)	95	4
Cc1ccc(-c2csc(C3=C(O)CN(N)C3=N)n2)cc1	94	10
COc1ccc2[nH]c3c(=O)n(CC(=O)NCc4ccco4)c(=S)[nH]c3c2c1	107	-8
Cc1ccc(NC(=O)c2cc3ccccc3c([N+]#N)c2[O-])cc1	91	13
N#C/C(=C\Nc1cccc(Cl)c1)S(=O)(=O)Cc1ccco1	85	·
Cn1c(O)c(N=NC(=O)c2ccccc2)c2ccccc21	93	6
COc1cc(C(=O)N2CCN(Cc3c[nH]c4ccccc34)CC2)cc(OC)c1OC	90	2
O=C1C=CC(=O)N1CC1CCCO1 (centres undefined)	103	-3
C=C1c2c(Cl)ccc(O)c2C(O)=C2C(=O)[C@]3(O)C(O)=C(C(N)=O)C(=O)[C@@H](N(C)C)[C@@H]3[C@@H](O)[C@H]12	-0.9*	·
Cc1ccccc1OCC(=O)Nc1ccc2nn(-c3ccccc3)nc2c1	88	9
CCN(CC)C(=O)Oc1ccccc1	114	9
Cc1ccc(NC(=O)Cc2c(C)nc3ncnn3c2C)cc1	99	-10
Cc1ccc(Cl)cc1NC(=O)CC(O)(C(F)(F)F)C(F)(F)F	-0.8*	5
CCOC(=O)c1c(-c2ccccc2)oc2ccc(OC)cc12	·	-13
CCOCCCn1c(C)c(C)c(C#N)c1N	93	-45
Oc1c(CN2CCCCC2)cc(Cl)c2cccnc12	·	13
Oc1c(C(Nc2ccccn2)c2ccccc2F)ccc2cccnc12 (centres undefined)	17	·
CCn1c(CNC(=O)c2ccco2)nnc1SC(C)C(=O)Nc1nc(C)c(C)s1 (centres undefined)	91	2

High-throughput results from PubChem.
